Source: PubChem
A selection: hits, their analogues and other compounds. The true share with any hit is near 5.5%.
FBPA coupling cs – inhibits coupling enzyme system, counter-screen for aldolase hits; coupling enzyme system counterscreen, AmpLite Red fluorescence; activity change, negative = inhibition, % at 58.2 µM, hits read low; actives 0.67% (n = 290,000); in the data active = activity change below about -30%
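Coupling enzymes only (glyceraldehyde-3-phosphate) + compound, at 57.5 uM final, 10 min RT; add substrate/coupling/AmpLite Red mix, 20 min RT; fluorescence ex 525/em 598 nm. Actives flag coupling-system interference.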
Giardia killer – Giardia lamblia killing | AID 540267 | actives 0.15% (n = 340,000) | activity change, % at 7.66 µM, hits read low | Giardia lamblia trophozoite viability; in the data active = activity change below about -80%; inconclusive = between about -30% and that limit;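 also: parasites exposed to compound for two days anaerobically before the ATP read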
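Viability, read as ATP luminescence: trophozoites at 100 cells/well, compound added, 48 hrs anaerobic at 37 deg C, then 15-30 min room-temperature development before reading.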
ELG1 DNA repair – inhibitors of ELG1-dependent DNA repair in HEK293T cells; HEK293T ELG1-luciferase reporter, luminescence, 16 h; DNA damage induced by 5-fluorouridine; Potency, µM (titrated, usually from 46.1 µM), inactives show top-dose activity change, negative = inhibition, actives largely listed as inhibitors; actives 2.3% (n = 330,000); AID 504467; also: potency is read from the fitted curve at half-maximal effect; nearly all actives have a fitted effect of over 55% in size
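DMSO vehicle served as the neutral condition. Each well held 2,000 cells given 5-fluorouridine plus compound; after 16 hr at 37 °C/5% CO2, ONE-Glo was added and luciferase measured 30 min later.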
Sfp inh – inhibitors of Bacillus subtilis Sfp phosphopantetheinyl transferase; actives 3.5% (n = 310,000); Potency, µM, inactives show largest response in the series, negative = inhibition, actives largely listed as inhibitors; Q9F4F7; Biochemical Sfp PPTase activity, qHTS;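 also: the enzyme is Sfp with the accession as filed and its product quenches rhodamine fluorescence; potency is read from the fitted curve at half-maximal effect; 0% = enzyme reaction without inhibitor and -100% = no enzyme wells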
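Fluorescence-quenching assay: 15 nM Sfp-PPTase preincubated 15 min at room temperature with compound, then 5 uM rhodamine-CoA and 12.5 uM BHQ-2-labelled YbbR peptide added. Fluorescence (ex 525/em 598 nm) read at start and after 30 min; difference gives rate.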
* hit, by the source's call; ? = inconclusive; / = not tested or not shown; ! = not active in a repeat. Unless noted, calls follow the shape of the dose curve; as a rule, active = well fitted curve in the direction sought with a large enough effect; inconclusive = small, poorly fitted or top-dose-only effect, or another doubt; inactive = no such curve, though single readings can be large; an effect the other way counts as inactive or inconclusive. Unless noted, % is scaled to controls: 0 for no effect and ±100 for the full control effect.

SMILES	FBPA coupling cs	Giardia killer	ELG1 DNA repair	Sfp inh
CN1CCN(C(=S)c2ccc(N(C)C)cc2)CC1	1	3	18%	-5%
COC(=O)CCCC1=CC2=CC(=O)C(C)(OC(=O)c3cccs3)C(=O)C2=CN1CCc1ccccn1 (stereo not given)	-31*!	-21	1%	0%
COCc1cc(=O)n2[nH]c(-c3ccsc3-n3c(C)ccc3C)cc2n1	-5	7	4%	56µM*
O=C(COC(=O)C1CC(=O)N(Cc2ccco2)C1)c1ccc(OC(=O)c2ccco2)cc1 (stereo not given)	0	-22	17%	13µM*
O=C(Oc1cccc2cccnc12)c1cccc(N2C(=O)C3C4CCC(C4)C3C2=O)c1 (stereo not given)	-9	27	?	45µM*
CCN(CC)P(=O)(Nc1cccc(C(F)(F)F)c1)c1ccc(N(C)C)cc1NC(=O)c1ccco1 (stereo not given)	-15	6	21µM*	16%
C/C(CC(=O)Nc1ccc(N(C)C)cc1)=N\NC(=O)c1cnccn1	-3	-13	15%	56µM*
CCN1C(=O)/C(=C/c2nc3ccccc3c(=O)[nH]2)c2ccccc21	-2	-2	?	-1%
CCCCC1=CC2=C(c3ccco3)C(=O)C(C)(OC(=O)c3ccc(OC)cc3)C(=O)C2=CN1C1CCCCC1 (stereo not given)	-17	-16	-9%	56µM*!
CC(C)c1ccc(C(C(=O)NC2CCCCC2)N(C(=O)c2csnn2)C2CC2)cc1 (stereo not given)	0	-8	-6%	1%
O=C(c1ccc(CS(=O)(=O)c2ccc(Br)cc2)o1)N1CCN(c2ccccn2)CC1	2	16	18µM*	1%
Oc1sc(C=Nc2ccc(F)cc2)c2ccccc12	5	-11	?	14µM*
CCC(C)Nc1nc(N)c([N+](=O)[O-])c(Nc2ccccc2OC)n1 (stereo not given)	-2	3	-3%	-4%
Cc1cc(C)n(CC(=O)n2nc(C)cc2C)n1	-1	-12	0%	15%
Cc1cc(NS(=O)(=O)c2ccccc2)cc(Cl)c1O	-13	1	-1%	79µM*
CCCNC(=S)Nc1ccc(F)cc1F	7	3	16µM*	-2%
O=C(Nc1nc(=S)ss1)c1ccc(Cl)cc1Cl	3	-2	?	13µM*
CNc1nc(-c2cccnc2)nc2ccccc12	0	/	/	?
COc1ccc(/C=N/Nc2nc(Nc3ccccc3)nc(N3CCCC3)n2)cc1[N+](=O)[O-]	1	6	?	0%
COC(=O)c1c(C(=O)OC)c2cc(C(=O)c3ccccc3)ccn2c1Cl	-16	1	26µM*	?
CS(=O)(=O)N1CCN(C2C3CC4CC(C3)CC2C4)CC1 (stereo not given)	1	9	?	13%
COC(=O)c1c(NC(=O)c2ccoc2C)sc2c1CCC2	4	-16	16%	?
CCCCCCCC/C=C\CCCCCCCC(=O)NC(C)C(=O)O (stereo not given)	3	/	/	8%
Cc1ccc(S(=O)(=O)O/N=C2\CCCc3ccccc32)cc1	-12	-14	2%	-1%
O=C(O)C1=CC[C@@H](c2ccc(Cl)cc2)N(S(=O)(=O)c2ccc(Cl)cc2)[C@H]1c1ccc(Br)cc1	/	3	-20%	/
SMILES	FBPA coupling cs	Giardia killer	ELG1 DNA repair	Sfp inh
CCOc1cc(/C=N/Nc2nc(-c3cccc(S(=O)(=O)N4CCCC4)c3)cs2)ccc1O	0	3	21µM*	?
C=CCn1c(-c2sccc2C)n[nH]c1=S	-1	-2	-2%	2%
CC(C)(C)OC(=O)N(Cc1ccccc1)Cc1ccccc1OCc1ccc(NC(=O)C2CCC2)cc1	/	29	/	/
CC1(C)CC(=O)C(C=NCCN2CCN(C(=S)Nc3ccc(F)cc3)CC2)=C(O)C1	3	7	-2%	-2%
O=C(CCNC(=O)c1ccc(Cl)cc1)Nc1ccncc1	/	10	-5%	/
CC(=O)c1c(C)[nH]c(C(=O)OCCCCN2C(=O)c3ccccc3C2=O)c1C	-4	8	6.5µM*	-5%
C/C(CC(=O)Nc1ccc(N(C)C)cc1)=N\NC(=O)c1ccccn1	-1	-5	?	-23%
CC(CCc1ccco1)NC(=O)c1cc2c(-c3ccccc3F)nn(C)c2s1 (stereo not given)	0	-15	16µM*	45µM*
NC(=O)c1ccc(NC(=O)COC(=O)c2ccc(Br)o2)cc1	/	-12	?	/
CC(=O)c1cccc(NC(=O)CSc2ccc(-c3sc(C)nc3C)nn2)c1	/	7	23µM*	21%
COc1ccc(CNC(=O)C(c2ccncc2)N(C(=O)Cc2cccs2)c2ccccc2C)cc1 (stereo not given)	-1	3	-4%	10%
O=C(NCC1CCN(c2ccc(S(=O)(=O)N3CCOCC3)cc2)CC1)Nc1ccccc1F	1	-3	-21%	8%
COC(=O)/C(=C/c1ccco1)NC(=O)c1ccccc1	2	-5	-2%	-2%
COC(=O)[C@H](CCCN=C(N)N)NC(=O)CCCc1c(-c2ccccc2)[nH]c2c(F)cc(F)cc12	7	/	/	?
CN(C)S(=O)(=O)c1cccc(C(=O)OCC(=O)Nc2sccc2C(N)=O)c1	3	-1	18µM*	3%
COCCCC1CCN(C(=O)C2CCC(=O)N(CC3CCCCC3)C2)CC1 (stereo not given)	/	15	?	10%
O=[N+]([O-])c1ccc(-c2ccn[nH]2)o1	0	-85*	-6%	-3%
O=C(Nc1cccc(C(=O)NC2CC2)c1)c1ccc(Cl)c(S(=O)(=O)N2CCOCC2)c1	/	-7	13µM*	/
O=C(c1ccc2c(=O)n3c(nc2c1)CCCCC3)N1CCN(C(c2ccccc2)c2ccccc2)CC1	-1	-22	23µM*	-3%
COc1ccc(N2C(=O)CSC23C(=O)N(CC(=O)NC2CCCC2)c2ccccc23)cc1 (stereo not given)	1	-3	13%	4%
CCOC(=O)CSc1nc2ccc(N3CCOCC3)cc2c(=O)n1Cc1ccccc1	-32*	5	?	?
S=C(Nc1ccc2nsnc2c1)NC1CCCCC1	-67*	-3	?	-91%
COc1ccc(CC(=O)NC2CC(C)(C)NC(C)(C)C2)cc1OC	5	15	-1%	13%
CNC(=S)N1N=C(c2ccc(Br)cc2)CC1c1ccc(Br)cc1 (stereo not given)	0	-5	5.8µM*	0%
CCOC(=O)c1c(O)c(O)c(C(=O)OCC)n1-c1ccccc1	-13	15	5%	32µM*
SMILES	FBPA coupling cs	Giardia killer	ELG1 DNA repair	Sfp inh
Cc1ccncc1C(=O)O	0	/	/	12%
COc1ccc(NC(=O)CCNS(=O)(=O)c2cccc3nonc23)c(OC)c1	2	7	1%	8%
Cc1cc(/C=C2\SC(=S)NC2=O)c(C)n1-c1ccc(O)cc1	4	-19	?	45µM*
CCN(CC)CCCCn1c(-c2ccccc2)nc2c(NCc3ccccc3)nc(C)nc21	1	/	/	15%
CC/C=C1/N=C2C(=O)N(C)C(=O)N=C2N(C)N1	/	-88*	/	/
CCOc1cc(N2CCOCC2)c(OCC)cc1NC(=O)[C@H](C)N1C(=O)C2CC=CCC2C1=O (stereo not given in full)	0	-1	2%	18%
CC(=O)NC(CC(=O)O)C(=O)NC(CCC(=O)O)C(=O)O (stereo not given)	-6	/	/	12%
CCOC(=O)C1=NN(c2ccccc2)C2=NC(C)=C(C(=O)OC)C(c3cccs3)N12 (stereo not given)	/	-24	/	/
